The text below walks through data of the antibiotic and cytotoxicity screens of Wong et al. (2023).

In all, about 39,000 compounds went through this assay and about 3,300 (8.5%) were called active. The entries come from a sample that favours actives as a whole.

In this experiment the test system is HepG2. Nature of the experiment: cytotoxicity call (relative viability < 0.9). The settings on record: 10 µM.
For `Cc1noc(C)c1S(=O)(=O)Nc1cccc2c1O[C@H](CN(C)C(=O)NC1CCCCC1)[C@H](C)CN([C@H](C)CO)C2=O`, the cytotoxicity call was “inactive”.

Take `C[C@H]1CN([C@@H](C)CO)C(=O)c2cc(C#CC3(O)CCCC3)cnc2O[C@H]1CN(C)S(=O)(=O)c1cccc(F)c1`: the cytotoxicity call was “inactive”.

For `CNC[C@H]1Oc2cc(C#CC(C)(C)O)ccc2S(=O)(=O)N([C@H](C)CO)C[C@H]1C`, the cytotoxicity call was “inactive”.

Turning to `C[C@@H]1CN([C@@H](C)CO)C(=O)CCCn2cc(nn2)CO[C@H]1CN(C)S(=O)(=O)c1ccc(Oc2ccccc2)nc1`, the cytotoxicity call is “inactive”.

As for `C[C@@H]1CN([C@H](C)CO)C(=O)c2cc(NC(=O)Nc3ccccc3)ccc2O[C@@H]1CN(C)Cc1ccc(C(=O)Nc2ccccc2N)cc1`, the cytotoxicity call is “inactive”.

In the case of `C[C@@H]1CCCCO[C@H](CN(C)Cc2ccc(C(=O)O)cc2)[C@@H](C)CN([C@H](C)CO)C(=O)c2cc(NC(=O)Nc3ccc(F)cc3)ccc2O1`, the cytotoxicity call is “inactive”.

For the molecule `C[C@@H]1CN([C@H](C)CO)C(=O)Cc2cc(NC(=O)Nc3ccc(F)cc3)ccc2O[C@H]1CN(C)C(=O)Nc1ccc(C(F)(F)F)cc1`, the cytotoxicity call was “inactive”.

With `CSC(=N)NCCC[C@@H](N)C(=O)O`, the cytotoxicity call is “inactive”.

Turning to `C[C@@H]1CN([C@@H](C)CO)C(=O)c2cc(NS(=O)(=O)c3ccccc3)ccc2O[C@H]1CN(C)Cc1ccc(-c2ccccc2)cc1`, the cytotoxicity call was “active”.

As to `C[C@@H]1CN([C@H](C)CO)C(=O)c2cc(NS(=O)(=O)c3ccc(Cl)cc3)ccc2O[C@H]1CN(C)C(=O)Nc1ccc(C(F)(F)F)cc1`, the cytotoxicity call was “inactive”.

As to `C[C@@H]1CN([C@@H](C)CO)C(=O)c2cc(C#CC3(O)CCCC3)cnc2O[C@H]1CN(C)C(=O)Cc1ccncc1`, the cytotoxicity call was “inactive”.

Consider `CO[C@H]1CN(C)C(=O)c2ccc(NS(C)(=O)=O)cc2OC[C@@H](C)N(C(=O)C2CCCCC2)C[C@@H]1C`, for which the cytotoxicity call is “inactive”.

For `CC(C)NC(=O)Nc1cccc2c1O[C@H](CN(C)C(=O)Nc1ccc3c(c1)OCO3)[C@H](C)CN([C@H](C)CO)C2=O`, the cytotoxicity call was “inactive”.

Consider `C[C@@H]1CCCCO[C@H](CN(C)C(=O)Nc2cccc3ccccc23)[C@@H](C)CN([C@@H](C)CO)C(=O)c2cc(NC(=O)CCCN(C)C)ccc2O1`, for which the cytotoxicity call is “inactive”.

`CCNC(=O)C[C@H]1C=C[C@@H](NC(=O)C2CCOCC2)[C@H](CO)O1`: the cytotoxicity call is “inactive”.

As to `C[C@@H]1CN([C@@H](C)CO)C(=O)Cc2cc(NC(=O)Nc3ccc(C(F)(F)F)cc3)ccc2O[C@H]1CN(C)C(=O)Nc1ccc(F)cc1`, the cytotoxicity call was “inactive”.

On to `O=C(Nn1cnnc1)c1ccccc1`, for which the cytotoxicity call was “inactive”.

As for `COc1ccc(S(=O)(=O)N(C)C[C@@H]2Oc3ccc(NS(=O)(=O)c4ccccc4)cc3C(=O)N([C@@H](C)CO)C[C@@H]2C)cc1`, the cytotoxicity call was “inactive”.

Turning to `CO[C@H]1CN(C)C(=O)c2cc(NC(=O)Nc3cccc(Cl)c3)ccc2OC[C@@H](C)N(C(=O)Nc2c(C)noc2C)C[C@@H]1C`, the cytotoxicity call was “inactive”.
